Results filed as inconclusive are left out. Calls of active or inactive are those of the source. Unless noted, the call rests on the fitted dose curve; in most records, active means well fitted curve in the direction sought with a large enough effect in the repeat runs; inconclusive means weak or mixed curves; inactive means no such curve, though single readings can be large; an effect the other way counts as inactive or inconclusive.
Legend:
[1] = qHTS assay to identify aromatase inhibitors - cell viability counter screen (AID 743084);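 further: cells stimulated with testosterone during compound exposure; nearly all actives have a fitted effect of over 55% in size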
[2] = target: Aryl hydrocarbon receptor (Homo sapiens) (UniProt P35869); assay: qHTS assay to identify small molecule that activate the aryl hydrocarbon receptor (AhR) signaling pathway (AID 743085);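 further: HG2L7.5c1 human HepG2 liver cells with stably integrated DRE-driven firefly reporter; series mostly up to about 70 µM; nearly all actives have a fitted effect of over 15% in size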
Chain of Aryl hydrocarbon receptor (Homo sapiens) (P35869 whole entry, looked up): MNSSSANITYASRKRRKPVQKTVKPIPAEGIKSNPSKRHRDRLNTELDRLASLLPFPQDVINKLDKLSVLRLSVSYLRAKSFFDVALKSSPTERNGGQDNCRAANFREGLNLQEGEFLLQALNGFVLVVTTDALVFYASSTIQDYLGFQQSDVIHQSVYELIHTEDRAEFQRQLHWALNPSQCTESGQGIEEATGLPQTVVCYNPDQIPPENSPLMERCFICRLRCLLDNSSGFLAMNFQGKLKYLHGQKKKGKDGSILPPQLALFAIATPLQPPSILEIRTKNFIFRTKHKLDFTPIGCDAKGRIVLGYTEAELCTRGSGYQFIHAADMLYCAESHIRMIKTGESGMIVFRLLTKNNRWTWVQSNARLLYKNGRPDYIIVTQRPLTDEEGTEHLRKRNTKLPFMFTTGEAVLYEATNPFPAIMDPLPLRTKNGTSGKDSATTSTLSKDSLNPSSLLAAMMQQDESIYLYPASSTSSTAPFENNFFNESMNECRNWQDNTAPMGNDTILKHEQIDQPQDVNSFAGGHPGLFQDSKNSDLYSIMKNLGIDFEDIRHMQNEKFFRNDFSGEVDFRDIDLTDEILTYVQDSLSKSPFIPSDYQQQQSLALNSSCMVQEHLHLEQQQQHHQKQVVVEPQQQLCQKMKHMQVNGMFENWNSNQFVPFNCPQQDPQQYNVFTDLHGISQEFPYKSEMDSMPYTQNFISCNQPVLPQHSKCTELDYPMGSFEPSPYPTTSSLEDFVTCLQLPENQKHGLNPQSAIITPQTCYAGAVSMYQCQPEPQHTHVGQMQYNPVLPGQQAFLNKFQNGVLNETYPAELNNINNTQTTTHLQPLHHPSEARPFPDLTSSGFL
Method in brief: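 Stably transfected human liver carcinoma cells (HG2L7.5c1; 20 DRE-firefly luciferase) were incubated 5 h, dosed, and kept 24 h at 37C. Agonism was scored from increased luciferase luminescence.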

[3] = qHTS assay to identify small molecule that activate the aryl hydrocarbon receptor (AhR) signaling pathway - cell viability counter screen (AID 743086);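 further: HepG2 liver cells carrying the AhR DRE luciferase reporter; series mostly up to about 70 µM; nearly all actives have a fitted effect of over 45% in size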
Method in brief: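 HepG2-AhR-luc (HG2L7.5c1) cells, 4000/well, treated 24 h at 37 C with compound; viability measured as CellTiter-Fluor fluorescence after 30 min in the same wells as the luciferase read.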

[4] = target: Peroxisome proliferator-activated receptor gamma (Homo sapiens) (UniProt P37231); assay: qHTS assay to identify small molecule agonists of the peroxisome proliferator-activated receptor gamma (PPARg) signaling pathway (AID 743094; active means well fitted activation curve with a large enough effect in the signal ratio in the repeat runs, not every such curve was filed as active; the % refers to the signal ratio)
Chain of Peroxisome proliferator-activated receptor gamma (Homo sapiens) (P37231 whole entry, looked up): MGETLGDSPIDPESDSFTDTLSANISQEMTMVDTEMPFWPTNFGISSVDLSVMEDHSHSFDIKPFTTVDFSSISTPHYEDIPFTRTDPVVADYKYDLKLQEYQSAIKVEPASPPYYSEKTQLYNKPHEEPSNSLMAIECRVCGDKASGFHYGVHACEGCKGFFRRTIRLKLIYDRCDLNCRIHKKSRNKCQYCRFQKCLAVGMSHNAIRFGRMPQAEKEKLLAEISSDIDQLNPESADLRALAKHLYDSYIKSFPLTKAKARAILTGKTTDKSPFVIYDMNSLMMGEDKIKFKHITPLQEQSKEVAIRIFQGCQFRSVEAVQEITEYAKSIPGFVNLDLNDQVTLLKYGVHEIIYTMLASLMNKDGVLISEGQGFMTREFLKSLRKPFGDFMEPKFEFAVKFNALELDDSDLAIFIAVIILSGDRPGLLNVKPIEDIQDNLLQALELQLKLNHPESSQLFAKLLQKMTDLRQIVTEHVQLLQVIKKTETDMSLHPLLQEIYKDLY
Method in brief: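 GeneBLAzer PPARg UAS-bla HEK293H cells carrying a stably integrated beta-lactamase reporter were pre-incubated 5 h at 37C, then exposed to compounds in DMSO for 17 h at 37C; LiveBLAzer B/G FRET substrate was added for 1 h at room temperature and fluorescence read.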

[5] = target: Peroxisome proliferator-activated receptor gamma (Homo sapiens) (UniProt P37231); assay: qHTS assay to identify small molecule antagonists of the peroxisome proliferator-activated receptor gamma (PPARg) signaling pathway (AID 743191; calls by dose curve; further: series mostly up to about 63 µM; nearly all actives have a fitted effect of over 30% in size)
Method in brief: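 GeneBLAzer PPARg UAS-bla HEK293H cells, 5 h post-plating, exposed to compounds 17 h at 37C. LiveBLAzer B/G FRET substrate added for 1 h at room temperature; beta-lactamase reporter read by fluorescence intensity.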

[6] = qHTS assay to identify small molecule antagonists of the peroxisome proliferator-activated receptor gamma (PPARg) signaling pathway - cell viability counter screen (AID 743194); further: nearly all actives have a fitted effect of over 55% in size
Method in brief: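 Cytotoxicity counter screen in PPARg-bla HEK293H cells, same wells as reporter assay. Compounds plus 50 nM rosiglitazone (final) for 17 h at 37 C, then viability read by CellTiter-Glo luminescence.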

[7] = qHTS assay for small molecule agonists of the antioxidant response element (ARE) signaling pathway (AID 743202; active means well fitted activation curve with a large enough effect in the signal ratio in the repeat runs, not every such curve was filed as active; the % refers to the signal ratio)
Method in brief: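 Agonist mode reporter screen: HepG2 cells with ARE-controlled beta-lactamase are incubated with test compounds for 16 h at 37 C, and beta-lactamase activity is measured as fluorescence of cleaved B/G FRET substrate.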

[8] = qHTS assay for small molecule agonists of the antioxidant response element (ARE) signaling pathway - cell viability counter screen (AID 743203; calls by dose curve; further: nearly all actives have a fitted effect of over 55% in size)
Method in brief: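 CellSensor ARE-bla HepG2 cells, 2,000 per well, rested 5 hrs at 37C/5% CO2, then exposed to compound in DMSO for 16 hrs; viability read as CellTiter-Glo luminescence after 30 min at room temperature, in the reporter wells.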

[9] = qHTS assay for small molecule activators of the heat shock response signaling pathway - cell viability counter screen (AID 743209); further: nearly all actives have a fitted effect of over 50% in size
Method in brief: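 CellSensor HSE-bla HeLa cells, plated overnight at 37 C/5% CO2, were exposed to compounds in DMSO for 5 h at 37 C. Viability was then read in the same wells by CellTiter-Glo luminescence after 30 min at room temperature.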

[10] = qHTS assay to identify small molecule agonists of the peroxisome proliferator-activated receptor delta (PPARd) signaling pathway - cell viability counter screen (AID 743211); further: nearly all actives have a fitted effect of over 55% in size
Method in brief: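 In the same wells used for beta-lactamase reporter measurement, cytotoxicity is scored by CellTiter-Glo. HEK293H PPARd-bla cells receive compound for 17 h at 37C following a 5 h settling period.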

[11] = target: Peroxisome proliferator-activated receptor delta (Homo sapiens) (UniProt Q03181); assay: qHTS assay to identify small molecule agonists of the peroxisome proliferator-activated receptor delta (PPARd) signaling pathway (AID 743212; calls by dose curve)
Chain of Peroxisome proliferator-activated receptor delta (Homo sapiens) (Q03181 whole entry, looked up): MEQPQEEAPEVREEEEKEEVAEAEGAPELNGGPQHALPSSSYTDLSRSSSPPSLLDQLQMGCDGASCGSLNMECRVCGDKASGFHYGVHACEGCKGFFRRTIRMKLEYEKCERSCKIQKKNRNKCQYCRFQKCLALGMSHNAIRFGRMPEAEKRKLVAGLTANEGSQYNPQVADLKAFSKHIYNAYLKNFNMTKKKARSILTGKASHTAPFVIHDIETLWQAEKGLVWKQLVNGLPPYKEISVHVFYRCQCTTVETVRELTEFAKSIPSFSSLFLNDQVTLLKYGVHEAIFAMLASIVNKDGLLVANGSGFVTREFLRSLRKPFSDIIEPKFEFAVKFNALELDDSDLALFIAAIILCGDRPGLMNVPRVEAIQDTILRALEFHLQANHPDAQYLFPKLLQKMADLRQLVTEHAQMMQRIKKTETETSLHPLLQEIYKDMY
Method in brief: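 Quantitative high-throughput agonist screen in a HEK293H beta-lactamase reporter line under UAS control. Compounds in DMSO, at 37 C. Fluorescence read after 2 h with FRET substrate at room temperature.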

[12] = qHTS assay to identify small molecule antagonists of the peroxisome proliferator-activated receptor delta (PPARd) signaling pathway - cell viability counter screen (AID 743213); further: nearly all actives have a fitted effect of over 50% in size
Method in brief: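 Cytotoxicity counter screen: CellTiter-Glo luminescence read 30 min after addition, in the same wells as the reporter assay. There, PPARd UAS-bla HEK293H cells (3000/well) were treated 17 h at 37 C with compound and 300 nM L165041.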

[13] = target: Peroxisome proliferator-activated receptor delta (Homo sapiens) (UniProt Q03181); assay: qHTS assay to identify small molecule antagonists of the peroxisome proliferator-activated receptor delta (PPARd) signaling pathway (AID 743215; active means well fitted inhibition curve with a large enough effect in the signal ratio in the repeat runs, not every such curve was filed as active; the % refers to the signal ratio;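 further: cells stimulated with agonist L165041 at 300 nM final during compound exposure; series mostly up to about 62 µM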)
Method in brief: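 PPARd UAS-bla HEK293H cells were pre-incubated 5 h at 37 C, then given test compounds in DMSO plus agonist L165041 (300 nM final). After 17 h at 37 C, beta-lactamase FRET substrate was added; fluorescence read after 2 h at room temperature.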

[14] = qHTS assay to identify small molecule agonists of the farnesoid-X-receptor (FXR) signaling pathway - cell viability counter screen (AID 743218); further: nearly all actives have a fitted effect of over 45% in size
Method in brief: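 FXR-UAS-bla HEK 293T cells, plated 5 h at 37 C, were exposed to compounds for 16 h at 37 C. CellTiter-Glo was then added to the same wells as the bla readout; luminescence read after 30 min at room temperature.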

[15] = qHTS assay to identify small molecule antagonists of the farnesoid-X-receptor (FXR) signaling pathway - cell viability counter screen (AID 743221; active means well fitted cell-killing curve with a large enough effect in the repeat runs, not every such curve was filed as active; further: nearly all actives have a fitted effect of over 50% in size)
Method in brief: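 Here viability was scored by luminescence after CellTiter-Glo addition to wells already read for beta-lactamase. Prior treatment: compound plus CDCA (50 uM final), 16 h, 37 C, HEK 293T FXR-bla cells.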

[16] = target: Vitamin D3 receptor (Homo sapiens) (UniProt P11473); assay: qHTS assay to identify small molecule agonists of the vitamin D receptor (VDR) signaling pathway (AID 743222; calls by dose curve)
Chain of Vitamin D3 receptor (Homo sapiens) (P11473 whole entry, looked up): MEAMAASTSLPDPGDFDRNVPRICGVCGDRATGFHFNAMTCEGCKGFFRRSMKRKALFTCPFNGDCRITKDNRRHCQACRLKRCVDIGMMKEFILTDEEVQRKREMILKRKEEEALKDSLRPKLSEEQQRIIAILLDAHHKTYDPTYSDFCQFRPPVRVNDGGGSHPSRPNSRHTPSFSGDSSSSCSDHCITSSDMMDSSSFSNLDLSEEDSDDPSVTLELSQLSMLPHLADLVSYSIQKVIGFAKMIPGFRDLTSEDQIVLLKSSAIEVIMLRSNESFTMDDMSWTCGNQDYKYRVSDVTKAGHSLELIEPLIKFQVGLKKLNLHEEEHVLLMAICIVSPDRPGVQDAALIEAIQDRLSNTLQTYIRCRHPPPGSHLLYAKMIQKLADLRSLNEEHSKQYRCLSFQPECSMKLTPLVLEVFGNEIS
Method in brief: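 VDR-bla cells were plated 4 h at 37C/5% CO2, then exposed to compounds in DMSO for 16 h. After LiveBLAzer B/G FRET substrate addition and 2 h at room temperature, beta-lactamase reporter fluorescence was read.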

[17] = target: Vitamin D3 receptor (Homo sapiens) (UniProt P11473); assay: qHTS assay to identify small molecule antagonists of the vitamin D receptor (VDR) signaling pathway (AID 743223; active means well fitted inhibition curve with a large enough effect in the signal ratio in the repeat runs, not every such curve was filed as active; the % refers to the signal ratio)
Method in brief: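 Inhibition of agonist-driven VDR signalling is scored in VDR-bla cells: 3 nM final 1alpha,25-dihydroxyvitamin D3 plus compound, 16 h at 37C, then beta-lactamase detection by FRET substrate fluorescence after 2 h.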

[18] = qHTS assay for small molecule activators of the heat shock response signaling pathway (AID 743210; active means well fitted activation curve with a large enough effect in the signal ratio in the repeat runs, with a control signal flat, not every such curve was filed as active; the % refers to the signal ratio;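 further: HeLa cells with beta-lactamase reporter driven by heat shock elements; series mostly up to about 63 µM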)
Method in brief: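 Quantitative high-throughput format using an engineered HeLa line in which heat shock response elements drive beta-lactamase; after 5 h with compound, cells received a B/G FRET substrate and fluorescence was read.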

[19] = target: Bile acid receptor (Homo sapiens) (UniProt Q96RI1); assay: qHTS assay to identify small molecule antagonists of the farnesoid-X-receptor (FXR) signaling pathway (AID 743217; active means well fitted inhibition curve with a large enough effect in the signal ratio in the repeat runs, not every such curve was filed as active; the % refers to the signal ratio)
Chain of Bile acid receptor (Homo sapiens) (Q96RI1 whole entry, looked up): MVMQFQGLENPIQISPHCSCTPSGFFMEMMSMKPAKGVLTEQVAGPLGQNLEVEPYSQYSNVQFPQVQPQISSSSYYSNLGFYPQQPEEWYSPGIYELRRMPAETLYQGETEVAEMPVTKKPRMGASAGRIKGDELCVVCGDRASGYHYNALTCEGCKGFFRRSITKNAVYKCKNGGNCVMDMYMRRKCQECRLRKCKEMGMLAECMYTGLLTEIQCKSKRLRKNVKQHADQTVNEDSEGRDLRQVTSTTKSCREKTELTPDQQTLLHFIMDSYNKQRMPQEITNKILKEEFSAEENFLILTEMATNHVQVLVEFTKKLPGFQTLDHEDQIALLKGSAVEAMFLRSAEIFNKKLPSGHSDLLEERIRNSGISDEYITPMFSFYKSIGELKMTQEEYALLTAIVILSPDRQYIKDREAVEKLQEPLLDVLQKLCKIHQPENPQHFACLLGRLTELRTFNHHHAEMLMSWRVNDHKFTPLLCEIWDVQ
Method in brief: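 FXR-UAS-bla HEK 293T cells pre-incubated 5 h at 37 °C, then exposed to compounds with chenodeoxycholic acid (50 uM final) for 16 h at 37 °C. Beta-lactamase reporter read by LiveBLAzer B/G FRET substrate fluorescence after 2 h at room temperature.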

[20] = target: Bile acid receptor (Homo sapiens) (UniProt Q96RI1); assay: qHTS assay to identify small molecule agonists of the farnesoid-X-receptor (FXR) signaling pathway (AID 743220; active means well fitted activation curve with a large enough effect in the signal ratio in the repeat runs, not every such curve was filed as active; the % refers to the signal ratio)
Method in brief: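 Beta-lactamase reporter under UAS control in GeneBLAzer FXR HEK 293T cells (5000/well) measured with LiveBLAzer FRET substrate after 2 h at room temperature. Compound exposure lasted 16 h at 37C.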
On the % scale 0 is the no-effect control and ±100 the full control effect.

C=COCCOCCOCCOC=C
inactive: Potency [1] | Potency [2] | Potency [3] | outcome [4] | Potency [5] | outcome [6] | Potency [7] | outcome [8] | outcome [9] | outcome [10] | outcome [11] | outcome [12] | outcome [13] | Potency [14] | outcome [15] | outcome [16] | outcome [17]

CC(CO)c1ccccc1 (stereo unspecified)
inactive: Potency [1] | Potency [2] | Potency [3] | outcome [4] | Potency [5] | outcome [6] | Potency [7] | outcome [8] | outcome [9] | outcome [18] | outcome [10] | outcome [12] | Potency [14] | outcome [15]

CC(S)C(=O)NCC(=O)O (stereo unspecified)
inactive: Potency [1] | Potency [2] | Potency [3] | outcome [4] | Potency [5] | outcome [6] | Potency [7] | outcome [8] | outcome [9] | outcome [18] | outcome [10] | outcome [12] | Potency [14] | outcome [15] | outcome [16] | outcome [17]

O=S(O)(O)=S
inactive: activity change, negative = cytotoxicity [1] 0.159% [at 8.47 µM] | activation [2] -4.49% [at 8.47 µM] | viability change, negative = cytotoxic [3] -5.98% [at 8.47 µM] | activation [4] 0.645% [at 7.08 µM] | ratio activity, negative = inhibition [5] 10.9% [at 5.95 µM] | activity change, negative = cytotoxicity [6] -0.949% [at 5.95 µM] | activation [7] -7.19% [at 8.36 µM] | viability change, negative = cytotoxic [8] 2.86% [at 8.36 µM] | activity change, negative = cytotoxicity [9] 5.21% [at 5.95 µM] | activation [18] -0.665% [at 5.95 µM] | activity change, negative = cytotoxicity [10] 0.0962% [at 5.95 µM] | activation [11] 0.0872% [at 5.95 µM] | viability change, negative = cytotoxic [12] -0.861% [at 6.26 µM] | ratio activity, negative = inhibition [13] 3.14% [at 6.26 µM] | viability change, negative = cytotoxic [14] 3.63% [at 5.95 µM] | activity change, negative = cytotoxicity [15] 6.74% [at 5.95 µM]

OCCCCC(O)CO (stereo unspecified)
inactive: Potency [1] | Potency [2] | Potency [3] | outcome [4] | Potency [5] | outcome [6] | Potency [7] | outcome [8] | outcome [9] | outcome [18] | outcome [10] | outcome [11] | outcome [12] | outcome [13] | Potency [19] | Potency [14] | Potency [20] | outcome [15] | outcome [16] | outcome [17]

COCCOCCOCCOCCOCCO
inactive: Potency [1] | Potency [2] | Potency [3] | outcome [4] | Potency [5] | outcome [6] | Potency [7] | outcome [8] | outcome [9] | outcome [18] | outcome [10] | outcome [11] | outcome [12] | outcome [13] | Potency [14] | outcome [15] | outcome [17]

C[C@@H](Oc1ccc(CNC(=O)c2cccnc2Oc2ccc3c(c2)OCO3)c(F)c1)C(=O)O
inactive: Potency [1] | Potency [2] | Potency [3] | outcome [4] | Potency [5] | outcome [6] | Potency [7] | outcome [8] | outcome [9] | outcome [18] | outcome [10] | outcome [11] | outcome [12] | outcome [13] | Potency [19] | Potency [14] | Potency [20] | outcome [15] | outcome [17]

CC(=O)Nc1ccc(S(=O)(=O)Cl)cc1
inactive: Potency [1] | Potency [2] | Potency [3] | outcome [4] | Potency [5] | outcome [6] | Potency [7] | outcome [8] | outcome [9] | outcome [10] | outcome [11] | outcome [12] | outcome [13] | Potency [14] | outcome [15] | outcome [16] | outcome [17]
